In PubChem BioAssay AID1851 (National Center for Advancing Translational Sciences (NCATS), 2009):
The campaign covered roughly 16,000 compounds. About 5,800 (36%) were called active. Not shown: some 23% with an inconclusive outcome. Calls follow the shape of the dose curve; as a rule, active = well fitted curve in the direction sought with a large enough effect; inconclusive = small, poorly fitted or top-dose-only effect, or effect the other way; inactive = no such curve, though single readings can be large or run the other way. The list shows a part of the results.

Target: Cytochrome P450 2C19 (Homo sapiens) (UniProt P33261)
Experiment: Cytochrome panel assay with activity outcomes
Conditions: recombinant CYP, pro-luciferin dealkylation, luminescence, p450-cyp2c19; series mostly up to 57.1 µM
% is scaled to controls: 0 for no effect and ±100 for the full control effect.

Chain of Cytochrome P450 2C19 (Homo sapiens) (P33261 whole entry, looked up): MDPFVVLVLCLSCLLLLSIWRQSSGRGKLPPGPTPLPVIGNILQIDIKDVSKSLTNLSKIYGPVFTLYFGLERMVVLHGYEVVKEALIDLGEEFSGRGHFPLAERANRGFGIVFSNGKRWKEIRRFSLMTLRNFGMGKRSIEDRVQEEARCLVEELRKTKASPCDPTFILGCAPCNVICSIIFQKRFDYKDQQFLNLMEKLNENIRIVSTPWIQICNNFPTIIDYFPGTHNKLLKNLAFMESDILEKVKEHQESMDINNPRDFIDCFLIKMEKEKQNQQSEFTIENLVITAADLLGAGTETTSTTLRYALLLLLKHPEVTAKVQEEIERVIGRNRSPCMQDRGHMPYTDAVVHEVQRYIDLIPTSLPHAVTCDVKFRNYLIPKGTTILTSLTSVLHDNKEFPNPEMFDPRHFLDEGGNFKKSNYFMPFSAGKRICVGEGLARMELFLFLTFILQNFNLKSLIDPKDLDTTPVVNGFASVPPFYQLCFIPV

activity, negative = inhibition, inactive:
O=C1CC[C@](CCc2nc3ccccc3[nH]2)(c2ccccc2)C(=O)N1 -21.5% [at 11.4 µM], O=C(O)c1cccc(OCCO)c1 13.7% [at 11.4 µM], Nc1ncnc2c1ncn2C[C@@H](O)C(=O)O -17.6% [at 11.4 µM], CCOC(=O)c1cnc(N(C)C)nc1SC(=N)N 7.18% [at 11.4 µM], CC(=O)OC[C@H]1O[C@@H](ON=C(C)C)[C@H](OC(C)=O)[C@@H](OC(C)=O)[C@H]1OC(C)=O 32.2% [at 11.4 µM], Cc1ncc(CO)c(CO)c1O -13.5% [at 25.6 µM], COc1cccc([C@@H]2Oc3ccc(OC)cc3/C(=N/O[C@@H](C)c3cn([C@H]4COC[C@H]4O)nn3)[C@@H]2O)c1 -35.4% [at 11.4 µM], CO[C@H]1COC(=O)[C@@H](Cc2ccccc2)NC(=O)[C@@H](C)COC(=O)C/C=C\[C@@H]1C -5.86% [at 11.4 µM], O[C@]1(c2ccccc2)c2ccccc2NC2=NCCN21 36.2% [at 11.4 µM], C[C@@H]1/C=C\CC(=O)OC[C@H]2O[C@@H](C=C[C@@H]2O)[C@H](C)/C=C\CC(=O)OC[C@H]2O[C@H]1C=C[C@@H]2O -20.1% [at 11.4 µM], C[C@@H]1Cc2ccccc2N1NC(=O)c1ccc(Cl)c(S(N)=O)c1 (stereo not given in full) -36.6% [at 25.6 µM]

AC50, inactive:
COc1ccc(Oc2ncc3nc(-c4cccs4)c(=O)n(Cc4cccc(OC)c4)c3n2)cc1, C[C@@]12CCC(=O)C=C1CC[C@@H]1[C@@H]2[C@H](O)C[C@]2(C)[C@@H]1CC[C@]2(O)C(=O)COC(=O)CCC(=O)O, COc1ccccc1CN1CCC2(CC1)CCN(S(C)(=O)=O)CC2, N#C/C(=C\c1ccc(O)c(O)c1)C(=O)NCCc1ccccc1, CCOc1ccc(N=C2NC(=O)C(CC(=O)O)S2)cc1 (stereo not given), Cc1nc2cnc(N3CCOCC3)nc2n(Cc2cccs2)c1=O, CSc1nnc(-c2sc(-c3ccccc3)nc2C)n1C, NC(=O)CNCCC(c1ccccc1)c1ccccc1, O=C(O)CCC(=O)N1CCc2cc(S(=O)(=O)N3CCCCC3)ccc21, Cc1nc2c(OCc3ccccc3)cccn2c1CC#N, CC(=O)N1CCC2(CC1)CN(C(=O)Nc1cccc(C#N)c1)C2, C=CCNCCOCCOc1ccc(C)cc1[N+](=O)[O-], COc1ncc2nc(-c3cn(C)c4ccccc34)c(=O)n(CCC#N)c2n1, COC(=O)[C@@]1(Cc2ccc(F)cc2)[C@H]2c3cc(C(=O)N4CCCC4)n(Cc4ccc(S(C)(=O)=O)cc4)c3C[C@H]2CN1C(=O)c1ccccc1, Oc1cc2c(c(Cl)c1O)CCNC[C@H]2c1ccccc1, COc1ccc(C(=O)NNC(=O)Cc2ccc(-c3ccccc3)cc2)cc1OC, CN1CCN(c2cc(-c3ccc(N(C)C)cc3)ncn2)CC1, CCN(CC)CCNc1ccc(CO)c2sc3ccccc3c(=O)c12, CCOc1[nH]n(-c2ccc(Cl)cc2)c(=O)c1C=Nc1ccc(Cl)cc1, COc1ccc([C@@H]2CC(=O)c3c(O)cc(O[C@H]4O[C@@H](CO[C@H]5O[C@@H](C)[C@@H](O)[C@@H](O)[C@@H]5O)[C@@H](O)[C@@H](O)[C@@H]4O)cc3O2)cc1O, CN(C)c1ncc2nc(-c3ccc(F)cc3)c(=O)n(C)c2n1, Cc1nc2ccccn2c1C(=O)N/N=C/c1ccccc1[N+](=O)[O-], CN(C)c1ncc2nc(-c3ccc(F)cc3)c(=O)n(CCC#N)c2n1, COc1ccccc1CN1CCC2(CCNCC2)CC1, CS(=O)(=O)Nc1cccc(-c2cncnc2-n2ccnc2)c1, CCN(CC)C(=O)CSc1nnc(-c2ccncc2)n1N, COc1ccc(/C=N/NC(=O)C2CCN(c3ncc(C(F)(F)F)cc3Cl)CC2)cc1, CCOC(=O)c1cnc2c(cnn2CC)c1NN=C(C)C, CN1CCN(c2ncc3nc(-c4cn(C)c5ccccc45)c(=O)n(CCc4ccccc4)c3n2)CC1, COc1ccc2[nH]c(C(=O)c3ccccc3)cc2c1, CCCN1C(=O)C2(/C(=C(\O)c3ccc4c(c3)OCCO4)C(=O)C(=O)N2CCCOC)c2ccccc21 (stereo not given), NC(N)=[N+]1CCc2ccccc2C1, COc1c(C)c2c(c(O)c1C/C=C(\C)CCC(=O)O)C(=O)OC2, Cc1cc(-c2ccccc2)nnc1NCCN1CCOCC1, Cc1ccc2cc(C(=O)O)c(C)nc2c1, O=C(CCc1nc2ccccc2c(=O)[nH]1)OCC(=O)N1CCN(S(=O)(=O)c2ccccc2)CC1, COc1ccc(OC)c(NC(=O)c2cc3n(n2)C(C(F)(F)F)CC(c2ccc4c(c2)OCO4)N3)c1 (stereo not given)

AC50, active:
CCC(=O)c1ccc(OCc2ccc(C(=O)OC)cc2)c(OC)c1 3.16 µM, COc1ccc(-c2cc(C(F)(F)F)nc(NC3CCCC3)n2)cc1OC 22.4 µM, Cc1cnc(CNc2ncncc2-c2ccccc2C)cn1 7.94 µM, CCCNc1c(F)c(F)c2c(C)c3ccccc3nc2c1F 10 µM, COc1ccc(NC(=O)CSc2nncn2C)c([N+](=O)[O-])c1 31.6 µM, CC(C)CC(c1nnnn1C(C)C)N1CCN(c2ccccc2)CC1 (stereo not given) 5.01 µM, O=C1CC(c2ccccc2)Cc2nc(N3CCc4ccccc4C3)ncc21 (stereo not given) 3.98 µM, COc1cccc(-c2ccc3ncnc(NC4CCNCC4)c3c2)c1 6.31 µM, CCc1ccc(C(=O)N2CCC(c3nc4ccccc4s3)CC2)cc1 14.1 µM, CN(C)c1ccc(-c2cncnc2Nc2ccccc2)cc1 0.316 µM, Cc1[nH]nc2nc(SCC(=O)NCC3CCCO3)n(-c3ccc(Br)cc3)c(=N)c12 (stereo not given) 11.2 µM, Cc1ccc(/C(O)=C2/C(=O)C(=O)N(CCCn3ccnc3)C2c2ccccn2)cc1 (stereo not given) 2.82 µM, COc1ncc2nc(C)c(=O)n(CCc3ccccc3)c2n1 25.1 µM, COc1ccccc1-c1ccc2ncnc(N3CCOCC3)c2c1 1.26 µM, CN(Cc1ccco1)c1cc(-c2ccccc2C(F)(F)F)ncn1 10 µM, O=C(Nc1ccccc1)[C@@]12C[C@@H]1/C(=N/O)c1ccccc1O2 10 µM, C=CCn1c(SCC(=O)Nc2c(C)n(C)n(-c3ccccc3)c2=O)nc2sc(C)c(-c3ccccc3)c2c1=O 15.8 µM, COc1ccc(CNC(=O)CN(CC2CCCO2)C(=O)CNS(=O)(=O)c2ccccc2)cc1 (stereo not given) 14.1 µM, CCOC(=O)c1oc2ccccc2c1NC(=O)c1ccc2c(c1)OCO2 2.82 µM, COc1ccc(S(=O)(=O)N2CCN(CC(=O)Nc3cc(OC)cc(OC)c3)CC2)cc1 14.1 µM, CCC(Sc1nc2cc3c(cc2c(=O)n1Cc1ccco1)OCO3)C(=O)Nc1cccc(OC)c1 (stereo not given) 7.08 µM, Cn1c(SCc2nnc(-c3ccc(F)cc3)o2)nnc1C1COc2ccccc2O1 (stereo not given) 17.8 µM, CC(C)Oc1ccc(CNC(=O)CC(c2ccccc2)c2cc(Cl)ccc2O)cc1 (stereo not given) 1.78 µM, CCCc1ccc(Oc2cc(C)nc(N3CCOCC3)n2)cc1 11.2 µM, Cc1ccc(OCC(=O)NC2=NCCS2)cc1 17.8 µM, Cc1ccccc1OCCCn1c(=O)sc2ccccc21 1 µM, COc1cccc(Cn2c(=O)c(-c3cccc(C#N)c3)nc3cnc(OC)nc32)c1 10 µM, COc1ccccc1N1CCN(C(=O)C(NS(=O)(=O)c2cccs2)c2ccccc2)CC1 (stereo not given) 3.16 µM, CCCCNC(=S)NNC(=O)CCn1nc(C)c(Br)c1C 11.2 µM, CCn1c(-c2ccccc2Cl)nn(CC(=O)Nc2ccc(OC)cc2)c1=S 3.55 µM, O=c1c2c(-c3cccs3)csc2[nH]c(=S)n1-c1ccccc1 10 µM, O=S(=O)(c1ccccc1)N1CCC2(CCCN(c3ccccc3)C2)CC1 1.58 µM, O=C(c1cccc(C(F)(F)F)c1)N1CCC(O)(CS(=O)(=O)Cc2ccccc2)CC1 22.4 µM, Cc1nc2c(n1C1CCCCC1)C(=O)c1ccccc1C2=O 2.82 µM, COc1cccc(-c2cncnc2N(C)Cc2ccco2)c1 7.94 µM, FC(F)(F)c1ccccc1-c1cncnc1NCc1cccnc1 2.51 µM, COCCNC(=O)COc1ccc(Oc2ccccc2)cc1 11.2 µM, Cc1ccccc1NS(=O)(=O)c1ccc2[nH]cc(C(=O)N(C)Cc3ccco3)c(=O)c2c1 25.1 µM, COc1ccc(-c2ccc(C(=S)N3CCN(C(C)=O)CC3)o2)cc1 15.8 µM, CCCCSCc1nc2nc(Cl)c(Cl)nc2[nH]1 2 µM, CS(=O)(=O)N1CC(C(=O)NC2CC2)Oc2ccc(Cl)cc21 (stereo not given) 7.08 µM, COc1ncc2nc(-c3ccc(Cl)cc3)c(=O)n(C[C@H]3CCCO3)c2n1 10 µM, O=C(CSc1nc2ccccc2s1)N1c2ccccc2Sc2ccc(C(F)(F)F)cc21 4.47 µM, O=c1cnc2cnc(N3CCOCC3)nc2n1Cc1ccc(F)cc1 3.98 µM, CCOC(=O)NC(=O)CSc1nc2ccc(OCC)cc2[nH]1 14.1 µM, O=C(CCCNS(=O)(=O)c1cccc2nsnc12)NCCc1ccccc1 6.31 µM, CN1CCN(c2ncc3ncc(=O)n(CCc4ccccc4)c3n2)CC1 6.31 µM
